Bioassay records (PubChem)
SKKanGAS inh = SKKanGAS growth inhibition; S. pyogenes SKKanGAS, kanamycin growth, BacTiter-Glo, 6 h; inhibition, % at 7.5 µM; actives 1.3% (n = 300,000);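 active means mean replicate score, as percent of positive control median, at least 50; inconclusive means mean below 50 but one replicate at or above 50; inactive means mean and every replicate below 50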;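 further: strain carries kanamycin resistance gene driven by streptokinase promoter and grows in 40 µg/ml kanamycin; loss of luminescence reflects streptokinase promoter inhibition or plain growth inhibition; 0% = median of DMSO wells and 100% = positive control at its reference dose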
NLRP3 yeast inh = inhibitors of NALP3 inflammasome in yeast. Yeast reconstituted NLRP3/ASC/caspase-1, beta-gal luminescence, 24 h. AID 2825. inhibition, % at 10 µM. actives 0.39% (n = 330,000);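 active means inhibition of 50% or more; inactive means inhibition below 50%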;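 further: plate controls were induced DMSO wells for no effect and uninduced yeast grown without galactose for full effect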
tim23-1 inh = inhibits growth of tim23-1 mutant yeast; AID 463212; actives 1.3% (n = 330,000); S. cerevisiae tim23-1 growth, BacTiter-Glo luminescence, 24 h; inhibition, % at 20 µM;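 active means growth inhibition of the mutant yeast at or above 50%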;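 further: temperature-sensitive mutant grown at 25 °C; plate controls were DMSO-treated mutant yeast for no effect and medium wells lacking yeast for full effect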
TIM10 inh = inhibits growth of TIM10 yeast strain | S. cerevisiae TIM10 strain growth, BacTiter-Glo luminescence, 24 h | inhibition, % at 10 µM | actives 1.4% (n = 330,000) | AID 463195;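 active means inhibition of 40% or more at the single tested concentration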;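 further: wild-type TIM10 isogenic control strain grown at permissive 25 °C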
tim10-1 inh = tim10-1 yeast growth inhibition | AID 463190 | actives 2.2% (n = 330,000) | S. cerevisiae tim10-1 ts strain growth, BacTiter-Glo, 24 h | inhibition, % at 20 µM;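 active means inhibition of at least 40%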;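 further: mutant grown at 25 °C; 0% = DMSO wells with yeast and 100% = wells holding no yeast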
* = called active by the depositor; u = inconclusive; x = no result shown. Most compounds without a hit are left out; they make up all but 4.6% or so of the library.

SMILES | SKKanGAS inh | NLRP3 yeast inh | tim23-1 inh | TIM10 inh | tim10-1 inh
O=S(=O)(NC1CCCCC1N1CCN(c2ccc(F)cc2)CC1)c1ccccc1 (configuration not stated) | 17 | 18 | 25 | 13 | 31
O=C(C[C@@H]1C/C=C/CC[C@@H](Cc2ccc(F)cc2)C(=O)OC[C@H](Cc2ccccc2)NC1=O)N[C@H](CO)Cc1ccccc1 | x | 14 | 21 | 3 | 8
O=C(Nc1ccc(OC(F)(F)F)cc1)C1CCCN(S(=O)(=O)c2cnc[nH]2)C1 (configuration not stated) | 99* | 15 | -12 | -6 | -2
Cc1cc(C)cc(-n2cccc2/C=C2/C(=N)N3C(=NC2=O)SN=C3S(C)(=O)=O)c1 | 71* | 8 | 26 | 18 | 24
O=C(Nc1ccccc1N1CCCCC1)c1ccc(-c2ccc(Cl)cc2)o1 | 7 | -1 | 5 | 6 | 28
O=C(O)CN1C(=O)c2cccc3c(Br)ccc1c23 | -5 | 7 | -12 | -3 | -13
Cc1c(C(=O)N/N=C/c2ccc(Cl)cc2)[nH]c2ccc(Cl)cc12 | 56* | 18 | -17 | 26 | 37
COc1cc(OC)cc(C(=O)NNC(=O)C(=O)Nc2cc(OC)c(Cl)cc2OC)c1 | 54* | -3 | -5 | -11 | -7
CCCCN(C(=O)C(C)Oc1ccc(Cl)cc1)c1c(N)n(CCCC)c(=O)[nH]c1=O (configuration not stated) | -8 | -2 | 5 | 3 | 8
Nc1cccc(C#Cc2ccc3c(c2)C(=O)/C(=C/c2ccsc2)O3)c1 | x | 5 | 32 | 22 | 18
O=C(Nc1ccc2c(c1)CCC2)c1cc(S(=O)(=O)Nc2ccc(F)cc2)c(Cl)cc1Cl | 103* | 3 | 19 | 24 | 23
O=C(Nc1nc(-c2ccccc2)cs1)c1cccc([N+](=O)[O-])c1 | 19 | 10 | -13 | -8 | -4
Cc1oc(C(C)(C)C)cc1C(=O)N1CCN(C(c2ccccc2)c2ccccc2)CC1 | 63* | 8 | 28 | 4 | 18
O=C(O)c1ccc(-c2nc(-c3ccc(Cl)c(Cl)c3)cs2)cc1 | 57* | 17 | 14 | 30 | 31
Oc1ccc(N=Nc2ccc3ccccc3c2)cc1 | 24 | 42 | -16 | 6 | -62
COc1cc2nc(SCc3ccc(Cl)cc3Cl)n(Cc3cccs3)c(=N)c2cc1OC | 4 | 10 | 16 | 28 | 23
O=C(Nc1nnc(-c2ccccc2)o1)c1cc(Cl)sc1Cl | 89* | 5 | 12 | 22 | 21
Cc1cccc(C2=NN(c3ccc(Br)cc3)[C@@H](C(=O)N3CCOC3=O)[C@@H]2c2ccc(F)cc2)c1 | 19 | 10 | 17 | 9 | 19
COC(=O)Cc1ccc(NC(=S)NCc2ccccc2OC)cc1 | 3 | 18 | -7 | 11 | 20
CCCc1nc(SCC(=O)c2ccc(F)cc2)c2ccccc2n1 | 6 | 8 | 11 | -32 | -14
O=c1cc(O)c2c(=O)n(-c3ccccc3)c3c(c2o1)CCCCCC3 | 56* | 11 | 25 | 15 | 10
Oc1c(Cl)cc(Cl)cc1CNn1cnnc1 | -3 | -31 | -49 | 18 | 9
CC1CCN(C(=O)c2ncn(Cc3ccccc3)c2C(=O)N2CCC(C)CC2)CC1 | x | 6 | 15 | 7 | 10
Cc1cccc(/C=N\NC(=O)c2ccccc2-n2cccc2)c1 | 3 | 20 | 38 | 31 | 32
CCOC(=O)c1sc(NC(=O)Nc2cccc(Cl)c2)cc1C | 95* | 5 | 2 | 11 | 4
SMILES | SKKanGAS inh | NLRP3 yeast inh | tim23-1 inh | TIM10 inh | tim10-1 inh
CCn1nc(NC(=O)c2ccncc2)c2cc3cc(C)ccc3nc21 | 91* | 32 | 26 | 1 | 29
O=C(Cc1csc(NC(=O)Nc2cccc(Cl)c2)n1)NCc1cccnc1 | 89* | 16 | 11 | -6 | -11
C=CCN1C(=O)c2ccc(C(=O)N(CCC)CC(=O)Nc3ccccc3C)cc2C1=O | -3 | -3 | 1 | 2 | 4
COc1ccccc1N=C1NC(=O)/C(=C/c2ccc(N(C)C)cc2)S1 | 56* | 21 | 22 | 17 | 6
CCC(NC(=S)NC1CCCCC1)c1ccc(C(C)C)cc1 (configuration not stated) | 65* | 20 | 28 | 5 | 3
O=C(Oc1ccc(NC2=C(Cl)C(=O)c3ccccc3C2=O)cc1)c1ccc([N+](=O)[O-])cc1 | 54* | x | x | x | x
CC1CCCCN1S(=O)(=O)c1ccc(C(=O)Nc2nnc(-c3ccccc3Cl)o2)cc1 (configuration not stated) | 97* | 14 | 27 | 37 | 13
COc1cc(NC(=O)Cn2c([N+](=O)[O-])cnc2C)c(OC)cc1Cl | -2 | -5 | 1 | -7 | -6
FC(F)(F)c1cc(CCN2CCNC[C@H]2Cc2cccc3ccccc23)cc(C(F)(F)F)c1 | 70* | 14 | 39 | -9 | 36
Cc1ccccc1OCC(=O)Nc1ccccc1N1CCC(C)CC1 | 82* | 12 | 8 | -20 | -7
Cc1ccc(Cl)cc1NC(=O)C(=O)N/N=C/c1ccc2c(c1)OCO2 | x | -6 | 1 | 4 | 27
O=C(COc1ccc(-c2ccccc2)cc1)N/N=C/c1cc(O)ccc1Br | 98* | 18 | 24 | 28 | 17
O=C(Nc1cccc(NC(=O)c2ccc(-c3ccc(Br)cc3)o2)c1)c1ccccc1 | 27 | 10 | -10 | -40 | 1
O=C(O)c1ccc(N/N=C/c2ccc(-c3cccc(Cl)c3)o2)cc1 | 70* | 26 | 32 | 17 | 23
COc1c(C)cc(C(=O)C2CCCN(C(=O)/C=C/c3ccccn3)C2)cc1C (configuration not stated) | 3 | -3 | 13 | 25 | 18
COc1ccc(NC(=O)CSc2nc(O)cc(=O)n2-c2ccc(OC)cc2)cc1 | 54* | 6 | 6 | 19 | -1
CCSc1nc2sc3c(c2c(=O)[nH]1)CC(C)(CC)OC3 (configuration not stated) | 0 | -12 | -16 | -9 | 2
Cc1cc(C)n(-c2nc(Nc3ccccc3C(F)(F)F)nc(-n3nc(C)cc3C)n2)n1 | 135* | 21 | 25 | 32 | 38
COc1ccc2c(c1)c(CC(=O)Nc1cccc(S(N)(=O)=O)c1)c(C)n2C(=O)c1ccc(Cl)cc1 | 86* | -28 | -36 | -13 | -10
O=C(O)c1cccc(-c2ccc(/C=C3/SC(=Nc4ccccc4)N(Cc4cccnc4)C3=O)o2)c1 | 53* | 11 | 15 | 19 | 36
CCOc1ccc(-c2cc(C(=O)OC)nc3c2c(=O)n(C)c(=O)n3C)cc1 | 93* | 10 | 11 | -15 | 3
Cc1cccc(N(Cc2ccccc2)C(=O)C2CCN(C(=O)c3ccccc3C)CC2)c1 | x | 5 | 12 | 5 | -3
COC(=O)CCn1c(C)cc(C(=O)COc2ccccc2C(N)=O)c1C | -9 | -2 | -15 | 8 | 9
CC(C)(C)c1ccc(S(=O)(=O)/N=C2\C=C(NS(=O)(=O)c3ccccc3)C(=O)c3ccccc32)cc1 | 94* | 17 | 50 | 18 | 29
O=C(CN1CCCC1)Nc1sc2c(c1C(=O)Nc1ccc(Br)cc1)CCC2 | 61* | 11 | 40 | 32 | 37
